A word on the inhibition: it is the change of the read-out against control, counted positive when it falls.

The structures appear in SMILES notation. Among all 360,000 compounds or so, about 2,400 (0.67%) were called active. This is one part of a sample in which actives are shown more often than they occur.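 The calls were made as follows: active = inhibition above about 55% (limit read from the data); inconclusive = no clear call, values can overlap the other calls; inactive = the rest.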

Consider 26 compounds from PubChem BioAssay AID651702 (NMMLSC, 2012).

This test can be described thus: LAMP-1 surface exposure blockers, TALL-104 cells – cell-based, flow cytometry, MLPCN library, primary screen (AID 651702). Conditions: TALL-104 LAMP-1 surface exposure, at 10 µM, hits give high values, cells stimulated with thapsigargin and PMA. Background: In flow cytometry, cells or beads pass a laser one at a time.
Regarding `COc1ccc(C(O)c2nc(-c3ccc(OC)nc3)cs2)cc1` (stereo unspecified), the inhibition was -0.4% (inactive).

Take `O=C(Cc1csc(Nc2nc(=S)[nH]c3ccccc23)n1)NCCCN1CCN(c2cccc(Cl)c2)CC1`: the inhibition is 56.9% (active).

`C(=C\c1ccccc1)/CSc1nnc(-c2cccnc2)n1Cc1ccco1`: the inhibition was -1% (inactive).

With `COc1ccccc1CNC(=O)c1cc(-c2cc(Cl)ccc2C)n[nH]1`, the inhibition was 2.8% (inactive).

With `COc1ccc(S(=O)(=O)N2CCN(CC(=O)N3CCOCC3)CC2)cc1OC`, the inhibition is -0.5% (inactive).

As to `COc1ccc(-c2[nH]ncc2CN(C)Cc2c(C)n[nH]c2C)c(OC)c1`, the inhibition is -1.2% (inactive).

Regarding `CN(c1ccccc1)S(=O)(=O)c1ccc(C(=O)NCCc2ccccc2)cc1`, the inhibition was 70.8% (active).

For the compound `COc1ccc2c(c1)c(=Cc1ccc(N(C)C)cc1)c1cc(-c3ccccc3)[n+](C)n12`, the inhibition is 95.4% (active).

On to `NNC(=O)C1CC(O)CN1S(=O)(=O)c1ccc(Cl)cc1` (stereo unspecified), for which the inhibition was -0.1% (inactive).

As for `COc1ccc(S(=O)(=O)NCC(c2ccco2)N2CCOCC2)cc1` (stereo unspecified), the inhibition is -1.5% (inactive).

`Cc1ccc(C2(c3ccc(C)cc3)NC(=O)N(Cc3c(C)noc3C)C2=O)cc1`: the inhibition was 4.4% (inactive).

Consider `COc1ccc(S(=O)(=O)N2CCN(CC(=O)N3CCNC3=O)CC2)cc1OC`, for which the inhibition was -0.1% (inactive).

As to `CC(Oc1ccccc1)C(=O)Nc1c2c(nn1-c1ccccc1)CS(=O)C2` (stereo unspecified), the inhibition is -4% (inactive).

As for `COc1ccc(S(=O)(=O)N(C)C[C@@H]2Oc3ccc(NS(=O)(=O)c4cn(C)cn4)cc3C(=O)N([C@@H](C)CO)C[C@@H]2C)cc1`, the inhibition is -0.8% (inactive).

As to `O=C(Nc1ccc(Cl)cc1)Nc1nnc(/C=C/c2ccccc2)s1`, the inhibition was 70.9% (active).

Consider `COc1ccc(NC(=O)C(c2ccncc2)n2c(=O)c(-c3cc4ccccc4[nH]3)nc3ccccc32)cc1` (stereo unspecified), for which the inhibition is 19.8% (inactive).

On to `CC1(C(=O)NCc2ccccc2)CSCC(=O)N1CCCN1CCOCC1` (stereo unspecified), for which the inhibition was 4.3% (inactive).

`Cc1cccc(C)c1NC(=O)COC(=O)c1ccccc1O`: the inhibition was -9.6% (inactive).

In the case of `COc1ccccc1-c1nc(C(F)(F)F)c(OC)o1`, the inhibition is 1.1% (inactive).

As for `Cc1cc(C)cc(NC(=S)NCCCN2CCOCC2)c1`, the inhibition was -0.8% (inactive).

Consider `CCCC(=O)Nc1nc2ccc(NC(=O)c3c(F)c(F)c(OC)c(F)c3F)cc2s1`, for which the inhibition is 68.7% (active).

Consider `CCOC(=O)C1(CCOC)CCN(Cc2cc3ccccc3s2)CC1`, for which the inhibition was 0.4% (inactive).

As for `Cc1ccc(Nc2cc(=O)n(C3CCCCC3)c(=O)[nH]2)cc1C`, the inhibition is -1.1% (inactive).

On to `CCc1ccc(C2N3CC4([N+](=O)[O-])CN2CC([N+](=O)[O-])(C3)C4(C)C)cc1` (stereo unspecified), for which the inhibition was -2% (inactive).

On to `CCCS(=O)(=O)N1CCC(CCOc2ccccc2)(C(=O)OCC)CC1`, for which the inhibition is -2.2% (inactive).

Regarding `CCN1C(=O)[C@H]2[C@@H](c3ccc(-c4ccc(OC)cc4)cc3)N[C@@](Cc3ccccc3)(C(=O)OC)[C@H]2C1=O`, the inhibition was -2.6% (inactive).
